Data as given in the supplement of paper PMC11417369.
In all, about 25,000 sequences were measured (“ln(normalized median fluorescence intensity)”: median about 6.7, highest 2% from about 10 on). The full list was thinned out, with the highest values kept by preference.

These sequences were tested on PfHDP1 homeodomain (GST-tagged) (assay: gcPBM binding intensity (ln(normalized median fluorescence intensity)); higher = stronger DNA binding).
Summary of the method: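 Probes on an Agilent 4 × 180k array were primer-extended, double-stranded and 36 bp long, taken from intergenic genomic regions, with negative controls added. GST-tagged P. falciparum DNA-binding domains from E. coli, about 25 μg on average, were applied to the array for 1 h in 1× PBS containing 1% milk, 0.2 mg/ml BSA, 0.5% salmon testes DNA and 0.03% Triton X-100. Binding intensity, obtained after Alexa488 anti-GST antibody detection and a 488 nm scan, is the highest Masliner-normalised natural-log median intensity across replicate spots of either probe orientation.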

Sequence	gcPBM binding intensity (ln)
AGCTAAAATATTTTTGCACACGATTTTTTTTTTTTT [CACACA_site1140]	9.82
ATTTTAAATGTTATGCGTACATATTAATCCTACTTA [XGTACX_site1344]	6.69
AAAAAAATCTCCAGTGTGCACAATCACATAATATAT [GTGCAC_site9833]	10.8
TTTTATATTTTATGCACACTTATAAGAAATATGTAC [CACACA_site3040]	10.6
ATTTTTTTTTTTTTTTTTTTTGCACCATAAAATAAT [CACACA_negctrl_site1324]	10.1
TTTTTTTTTTTCAATAGTACTTTCCATTTACATATA [XGTACX_site3889]	6.32
TAAATATATATATAAGTGCATTATATATATATATAA	9.53
GAAAAATTAAAAATAACACACACATATATATATTTA [CACACA_site8896]	6.38
ATATATATATAGTGCACACTTAAGAATATAAAGAGG [CACACA_site1151]	10.7
GAGAAATGGAGACACACACACATATTATATATATAT [CACACA_site1532]	8.68
ATATAGAATATATTAACATGCAATAAGTAAAGGGGG [TGCATGCA_site1022]	7.05
TACATAAAATATATCACACATATAATATATATATAT [CACACA_site5834]	8.54
CTAATCGTGCACAACTGTACATTTGTCAAGGGCAAT [XGTACX_site8662]	10.8
TTTATATTAATTGATGTGCACTGAAATATTTGTCCA [GTGCAC_site9655]	9.08
TTCATATATAATTGTACACACAAAAACGACATTGTG [CACACA_site2074]	7.05
ATATATGTAATAAATAGTACACACACACATATATAT [XGTACX_site2817]	7.35
ATTATATATAAACACACACACATGCATGCACATATA [CACACA_site4237]	10.5
ATATAATATTAGTGCACACACAAAAATGTACTAAAC [CACACA_site632]	10.4
ATGTGCAAATATTAAAGTACTAAATTTTATTATTTT [XGTACX_site7306]	11.3
TGTAATCAAAAAAATAGTACATAAATTGTGTATACT [XGTACX_site5908]	6.57
TATGCACACAATATATGTACTTATATATTTTAAAAA [XGTACX_site5482]	9.96
TATATGCCTATAAGAAGTACTGTGTAATGTAATATA [XGTACX_site8089]	6.67

Sequence	gcPBM binding intensity (ln)
TAATAATTATTGCACGCACACAAAAACCTATAGATT [CACACA_site2931]	10.6
ATATATATTAAAAATAGTACATATAATAAAAATCAT [XGTACX_site4265]	6.57
AAATAAATAATTTAATGTACATATATAATATATATA [XGTACX_site1831]	6.81
ATATTTTTATTAGTAGTGCAATTTAGTGTATATATA [GTGCAC_site9542]	10.1
TATATATCAATATGCACACACAAGAAGTAATTATAA [CACACA_site7487]	9.74
TTTTCATTTTTCTTTACACACATATATATATATATA [CACACA_site2236]	9.23
AAATCAAACTTTGGTGTGCACAAATATATACATATA [GTGCAC_site9986]	11
CACACGCACGAACACACACACACACGCGCACATATA [CACACA_site6304]	8.54
TTGCATTAATTTATGTGTACATATAAATTTTTATTT [XGTACX_site3060]	6.94
TAAGAAATAAATAGTACACACATAGACACCCACCGA [CACACA_site1516]	7.1
TTTTTTTTTTTTTATTGTACTTATTTTTTTATGTTT [XGTACX_site7725]	5.96
AATATAACTTTTTGCACACTTAATTTTTTTTTTTAA [CACACA_site3365]	10.6
TTATGTTGTAAATGCACACATACATATACGCAGTTT [CACACA_site3015]	9.92
CATTTGCCCAGGCACACACACATAAAAAGAAAAATA [CACACA_site356]	6.34
CGTATGCACAAATTATGTACTTATATATATATATAT [XGTACX_site2348]	10.9
CACATATACTTCTGTGCACACGAATATTTTTCTTCT [CACACA_site1408]	11.2
CATTTGCACCCGCACACACACATAAAAAGAAAAATA [CACACA_site4350]	10.7
TTTATTTTTAACAGTGCACACATAACTTAATTATAT [CACACA_site8681]	9.52
TTGTTCTTTTGAAAGGTGCAAAAGAAAAATAATTAA	9.53
ATTGTATCTGTATATGCACACAATATCTGTACTTCT [CACACA_site5445]	10.1
ATCATATTTATGTTGGTGCATTATGCATGGATTTTA [GTGCAC_site9795]	10.8
ATTTATATAAAGAATGTACACACAGAAATGCACCCA [CACACA_site8715]	10.7

Sequence	gcPBM binding intensity (ln)
TTTTTCTTCTGCATTATGCACACTATAATTCGTTAA [CACACA_site2837]	10.2
ATGTATATGTTTTGTTGTACAAGTATTTTATATCTT [XGTACX_site3588]	6.77
AAAAAATTAATAAAAACACACAAAAAAAATAAACAA [CACACA_site1907]	6.94
ATATTTTATTTATATACACACACATATATATATTAT [CACACA_site8177]	7.22
TACTTAATTATAAGGACATGCACAAAAGGAATTATT [TGCATGCA_site468]	8.01
TATTAAACTGGACACACACACACACCCATATATAAA [CACACA_site4579]	6.93
TATGAAAATATATATTGTACAGAATCTATAAAAAAT [XGTACX_site8030]	6.39
TCATAAACATTATGCACACAAAAATAAAAAAAAATA [CACACA_site1115]	10.2
ATGTTCATTATATGCACACATATATATAAATGTAAT [CACACA_site2908]	10.2
AATATAAAAATGCACACACACAAAAAAAAAAAAAAA [CACACA_site6546]	9.21
AATATTAACAATCGCACACATATTATTTTTCCAAAA [CACACA_site4982]	7.13
ATATATAAACTGAAGGGTACAATGAAAAAAGAACTT [XGTACX_site7219]	6.81
TATAAAAAATAAAAAGTTTAATGAATATTTCTTTTA [TGCATGCA_negctrl_site379]	5.53
AAAAGAAGATAATACAGTACAGAATAATATAAAATA [XGTACX_site5962]	6.51
TTTTTATCAAATAAATGTACACATATTAAATGAAAT [XGTACX_site555]	6.6
ATTTATAAAATTAATGCACACATCAGCATTTATAAA [CACACA_site1025]	10.6
TTATATTAATTTTGTTGTACTATTTGTGCATTAAAT [XGTACX_site4790]	10.8
AATTGTGCATTATATTGTACACGTGTTGTATATATT [XGTACX_site975]	10.8
GCACCAAAAAAAAGACGTACAGTTATATTAAAATAG [XGTACX_site8926]	6.7
TCGTACTTGTATTATGCACACATATAATTAAACATA [CACACA_site9089]	10.5
TATATGTAATATTATACATGCATACATAATATATAT [TGCATGCA_site558]	6.52
